# Data published in ChEMBL document CHEMBL3988442, “University of Dundee, Small-Polar-MMV Screening Library” (2021).
# The campaign covered roughly 67,000 compounds. About 300 (0.45%) showed an effect of 50% or more. This excerpt belongs to a sample that is enriched for strong results.
# Biological target: Polyketide synthase Pks13 (Mycobacterium tuberculosis (strain ATCC 25618 / H37Rv)) (UniProt I6X8D2)
# Test: Mycobacterium tuberculosis Polyketide synthase 13 Thioesterase (PKS13)
# Type: functional
# Parameters: scale not given: in the data most compounds retested in dose-response had high values
# Conditions: 30 µM
# Chain of Polyketide synthase Pks13 (Mycobacterium tuberculosis (strain ATCC 25618 / H37Rv)) (I6X8D2 whole entry): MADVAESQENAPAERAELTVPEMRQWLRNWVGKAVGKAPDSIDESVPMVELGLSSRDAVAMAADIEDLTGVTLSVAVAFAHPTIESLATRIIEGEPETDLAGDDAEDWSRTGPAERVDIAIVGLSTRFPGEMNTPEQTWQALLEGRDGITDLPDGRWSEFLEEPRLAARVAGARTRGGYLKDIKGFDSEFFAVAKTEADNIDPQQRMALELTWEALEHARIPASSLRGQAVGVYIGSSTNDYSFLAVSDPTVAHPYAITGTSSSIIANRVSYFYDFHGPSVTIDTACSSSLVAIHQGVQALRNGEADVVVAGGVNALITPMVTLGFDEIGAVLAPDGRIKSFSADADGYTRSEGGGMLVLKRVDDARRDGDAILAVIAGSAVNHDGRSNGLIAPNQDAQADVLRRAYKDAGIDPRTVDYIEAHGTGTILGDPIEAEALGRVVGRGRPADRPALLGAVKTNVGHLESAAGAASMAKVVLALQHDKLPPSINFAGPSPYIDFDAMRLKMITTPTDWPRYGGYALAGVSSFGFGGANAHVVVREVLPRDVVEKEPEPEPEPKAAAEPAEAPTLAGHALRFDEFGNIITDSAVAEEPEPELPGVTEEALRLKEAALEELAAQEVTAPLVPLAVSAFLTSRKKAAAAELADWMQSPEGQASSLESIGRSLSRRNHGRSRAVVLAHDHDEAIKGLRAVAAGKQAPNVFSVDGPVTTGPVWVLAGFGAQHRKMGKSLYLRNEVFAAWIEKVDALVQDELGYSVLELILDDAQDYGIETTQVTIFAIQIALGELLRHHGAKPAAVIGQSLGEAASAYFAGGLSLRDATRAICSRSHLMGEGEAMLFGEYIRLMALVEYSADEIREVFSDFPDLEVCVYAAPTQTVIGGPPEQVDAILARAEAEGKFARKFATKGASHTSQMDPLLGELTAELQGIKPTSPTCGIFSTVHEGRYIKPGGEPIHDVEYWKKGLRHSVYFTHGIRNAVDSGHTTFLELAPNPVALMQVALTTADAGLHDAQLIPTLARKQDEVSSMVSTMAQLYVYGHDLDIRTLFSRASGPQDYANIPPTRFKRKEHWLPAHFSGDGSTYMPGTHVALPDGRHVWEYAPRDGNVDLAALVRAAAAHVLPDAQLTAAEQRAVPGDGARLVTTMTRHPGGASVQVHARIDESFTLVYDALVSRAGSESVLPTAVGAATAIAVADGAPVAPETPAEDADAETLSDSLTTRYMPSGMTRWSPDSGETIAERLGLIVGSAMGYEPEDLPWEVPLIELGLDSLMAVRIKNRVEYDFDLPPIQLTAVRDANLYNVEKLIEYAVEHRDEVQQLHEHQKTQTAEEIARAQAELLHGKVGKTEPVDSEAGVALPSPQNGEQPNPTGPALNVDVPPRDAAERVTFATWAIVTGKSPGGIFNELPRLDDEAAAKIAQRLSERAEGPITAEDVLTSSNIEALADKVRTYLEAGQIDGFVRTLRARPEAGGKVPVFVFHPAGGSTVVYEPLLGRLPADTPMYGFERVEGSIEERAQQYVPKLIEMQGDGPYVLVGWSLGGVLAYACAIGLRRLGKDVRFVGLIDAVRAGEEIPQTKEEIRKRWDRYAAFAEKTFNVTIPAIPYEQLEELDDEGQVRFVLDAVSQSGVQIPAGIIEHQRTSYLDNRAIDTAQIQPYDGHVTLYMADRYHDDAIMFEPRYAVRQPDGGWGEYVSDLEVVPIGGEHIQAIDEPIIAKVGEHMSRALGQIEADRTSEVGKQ
row,Compound,Percent Effect [%]
1,NC(=O)CCSc1ccccc1NCc1ccc(Cl)s1,75.8
2,COc1ccc(CN2C[C@H](OCC3CCOCC3)[C@H]3COC[C@H]32)cc1,-3.35
3,Cc1noc(C)c1CCC(=O)NCC1(O)CCCN(c2ccccn2)C1 (configuration not stated),9.52
4,COC(=O)c1sc2cccc(F)c2c1CNC(=O)C1CCCO1 (configuration not stated),1.86
5,COC(=O)CNC(=O)c1scnc1C,-29.3
6,CC(C)OCc1ncn2c1CN(Cc1cccs1)CCC2,-19.5
7,CC(NC(=O)N1CCC(CO)CC1)c1csc2ccccc12 (configuration not stated),53
8,COCCN1CCCC2(CCN(c3ncnc(C)c3C)C2)C1=O (configuration not stated),6.43
9,CCOCC1CN(C(=O)c2cccs2)Cc2cnn(CC3CC3)c21 (configuration not stated),80.6
10,Cc1cc(CN(C)C(=O)c2ccc(C(F)(F)F)nc2)no1,-4.93
11,Cc1ccc(C(=O)N2CCN(c3ncnc4nc(N)ccc34)CC2)cc1,-11.7
12,CSCC[C@@H]1CN2CCC[C@H]2CN1Cc1coc2ccc(Cl)cc2c1=O,-2.59
13,CCS(=O)(=O)NC[C@]12COC[C@H]1CN(Cc1cccc(OC)c1)C2,-39.6
14,Cn1ccnc1CN1CCN(CC2CC2)[C@@H]2CS(=O)(=O)C[C@@H]21,-9.98
15,O=C(Nc1cccnc1)[C@@H]1C[C@H]2OCC[C@H]2N(Cc2nccs2)C1,-10.3
16,Cc1cccc(OC2CCN(c3nccnc3C#N)CC2)n1,85.3
17,CCC1(CC)Cc2ccccc2-c2nc(CN(C)C)nc(O)c21,-41.1
18,COc1ccc(-c2ccnc3nc(N4CCCC4)[nH]c(=O)c23)cc1OC,-15.2
19,COCCN1CCO[C@@H]2CN(Cc3ccc(C)s3)C[C@@H]2C1,-27.7
20,CCCN1C(=O)[C@@H]2[C@@H](CCN2C(=O)COC)N(Cc2cccs2)C1=O,26.9
21,Cc1csc(CNc2cnc3c(c2)c(C)nn3C)n1,54.4
22,CCOC[C@]12COC[C@H]1CN(Cc1ccc(F)c(F)c1)C2,-14.9
23,CN(C[C@@H]1CCC[C@@H]2CN(c3ncccn3)C[C@@H]21)C1CC1,75.8
24,COCc1noc(-c2ccc(N(C)Cc3ccc(C)o3)nc2)n1,69.6

row,Compound,Percent Effect [%]
1,COc1ccc2c(c1)c(-c1nc(N(C)C)ncc1CN)cn2C,-8.95
2,O=C(Cc1cnccn1)N1C[C@H]2CC[C@@H]1CN(Cc1cscn1)C2,-24.8
3,Cc1cc(C)n(-c2cncc(NCCC(=O)NC(C)C)n2)n1,62.4
4,Cn1cncc1-c1nnc([C@H]2CCN(Cc3cccnc3)C2)o1,-26
5,CC(C)OCc1ccc(CNc2cncc(-n3cccn3)n2)cc1,16.5
6,COc1cccc(-c2cccc(CN3C[C@@H]4CC[C@H](C3)N(C)C4=O)c2)c1,6.34
7,Cn1ncc2c1CN(Cc1ccc(F)cc1)CC2COCC1CC1 (configuration not stated),-20.5
8,O=C(NC[C@@H]1C[C@@H]2CN(C(=O)CO)C[C@H]2O1)c1ccsc1,-53.3
9,O=C(N[C@@H]1CN(c2ncccn2)C[C@@H]2CCCO[C@@H]21)c1cnccn1,-18
10,COc1ccc(CNC[C@@]2(COc3cccnc3)C[C@@H](O)[C@@H](O)C2)cc1,0.869
11,CN(C)c1cnn(Cc2nc3ccccc3n2C)c(=O)c1,-19.4
12,COc1cccc(N2CCN(CC(O)c3ccc(C)cc3)CC2)c1 (configuration not stated),-26.6
13,CCn1cc(-c2cc(-c3ccn(C)c3)nc(N)c2C#N)cc1C#N,58.3
14,Cc1cnn(CCNCC(=O)NCCOc2ccccc2)c1,-11.4
15,CNC(=O)c1cc2c(nc1NCC(C)C)CCN(S(C)(=O)=O)CC2,51
16,O=C(NCc1ccccn1)[C@H]1COC[C@H]2CN(C3CCCC3)C[C@H]21,-25.1
17,CO[C@H]1CCN(Cc2c(C)noc2C)[C@@H]2CN(Cc3ccncc3)C[C@H]12,13.1
18,O=S(=O)(c1c(N2CCCCC2)ccc2nonc12)N1CCCCC1,51.7
19,CCOCc1ccc(CNc2cncc(-n3cccn3)n2)cc1,-10.5
20,Cc1nnc([C@H]2CCN(CCCc3ccccc3)C2)o1,8.46
21,O=C(c1ccccc1)N1C[C@@H]2CC[C@H](C1)N(Cc1cc(F)ccc1Cl)C2,3.66
22,CCN1C(=O)CC[C@@H]2[C@H]1CCN2S(=O)(=O)c1cccs1,-25.3
23,Cn1ccc(C(=O)NCc2cccc(N3CCCCC3=O)c2)cc1=O,14.5
24,CNC(=O)CN1CCO[C@H]2CN(C(=O)C3CC3)C[C@H]21,-29

row,Compound,Percent Effect [%]
1,c1csc(-c2noc(CCCN3CCCC3Cn3cccn3)n2)c1 (configuration not stated),-2.79
2,CCc1cnc(N2C[C@H]3C[C@H](C(=O)N(C)C)[C@@H](C2)O3)nc1,-7.42
3,O=C(Nc1nc2c(s1)CN(S(=O)(=O)C1CC1)CC2)c1c(F)cccc1F,-2.3
4,Cc1csc2ncc(-c3ccnc(N4CCC[C@@H]4CO)n3)c(=O)n12,27.3
5,COc1ccc2[nH]cc(-c3ccnc(N4CCC(C)CC4)n3)c2c1,71.9
6,Nc1nccnc1CC1CCCN(Cc2ccnc3ccccc23)C1 (configuration not stated),126
7,CN(Cc1cncnc1)[C@H]1CN(CC2CC2)[C@@H]2CCCO[C@@H]21,-5.38
8,COCCNc1nc2c(c(NCc3ccncc3)n1)CCNCC2,-8.09
9,CC(CN1CCCC1=O)NC(=O)c1ccc(-c2ccco2)[nH]c1=O (configuration not stated),73
10,O=C(NCCc1ccccc1)N1C[C@H]2C[C@H](C(=O)N3CCCC3)[C@@H](C1)O2,-28.3
11,Cc1noc([C@@H]2CC[C@@H]3[C@@H](CCN3S(=O)(=O)c3cccnc3)O2)n1,4.22
12,CO[C@@H]1CC[C@H]2[C@H]1OCCN2CC1CC1,-4.52
13,COCC(=O)N1CC[C@H]2C[C@H](c3nnc(C4CC4)o3)O[C@@H]2C1,-6.34
14,CCCOC(C)Cn1ccc2[nH]c(=O)c(C#N)cc2c1=O (configuration not stated),89.3
15,Cn1cc(C2CCCN2C(=O)Cn2c(=O)oc3ccccc32)cn1 (configuration not stated),-24.9
16,CCCn1ncc(C(=O)N2CCCC(OCc3ccccn3)C2)c1C (configuration not stated),-15.6
17,Cc1ccnc(NC(=O)c2ccc(Cl)o2)c1,-6.1
18,Cc1ncc(C(=O)OCC2CCN(c3ccccc3)C2)s1 (configuration not stated),39.2
19,c1cc(CN2CC[C@H]3CO[C@H](CN4CCOCC4)[C@H]3C2)cs1,-3.35
20,CNC(=O)[C@H]1C[C@@H]2CN(C(=O)c3cncc(C)c3)C[C@@H]2N1C,19.6
21,Cc1noc(C)c1CN1C[C@@H]2COC[C@@H](C(=O)N3CCCCO3)[C@@H]2C1,6.29
22,O=C1CN([C@@H]2CC[C@@H](NS(=O)(=O)c3ccccc3)[C@H]2O)CCN1,0.207
23,CCc1nnc(Nc2cccc(C3CCN(C(=O)CO)CC3)n2)s1,4.46
24,COc1cc(N2C[C@@H]3COC[C@]3(COCc3ccncc3)C2)ncn1,-5.91
